# Measured values reported in the supplement of paper PMC6555819.
# What was measured:
# Assay in all cases: PBM binding z-score (relative to random genomic background probes); higher = stronger binding; sequences stand for … in GC…GCGATTGACAGCGTAGAATGAAGG
# [1] = tested on: PPARg:RXRa DBDmut IVT, anti-RXR (DBD mutation: RXRa K156A/R161A, NR concentration 270 nM, RXRa partner concentration 90 nM)
# In short: (§1)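 Regression normalization was applied to scanned fluorescence from custom Agilent 4×180K protein-binding microarrays. Before scanning, arrays were incubated 1 h with ligand-free nuclear receptor dimers, and binding was detected with antibodies against each partner (one per run). Binding z-scores use the random background probes as reference.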
# [2] = tested on: PPARg:RXRa IVT, anti-PPARg (NR concentration 270 nM, RXRa partner concentration 90 nM)
# In short: as §1
# [3] = tested on: PPARg DBDmut:RXRa IVT, anti-PPARg (DBD mutation: PPARg1 K132A/R137A, NR concentration 270 nM, RXRa partner concentration 90 nM)
# In short: as §1
# [4] = tested on: PPARg DBDmut IVT, anti-PPARg (DBD mutation: PPARg1 K132A/R137A, NR concentration 270 nM)
# In short: as §1
# [5] = tested on: PPARg homodimer (NR concentration 180 nM)
# In short: as §1
# [6] = tested on: PXR:RXRa (NR concentration 270 nM, RXRa partner concentration 90 nM)
# In short: as §1
# [7] = tested on: PXR homodimer (NR concentration 270 nM)
# In short: as §1
# [8] = tested on: RARa:RXR (NR concentration 270 nM, RXRa partner concentration 90 nM)
# In short: as §1
# [9] = tested on: RARa homodimer (NR concentration 270 nM)
# In short: as §1
# [10] = tested on: RARb:RXRa (NR concentration 270 nM, RXRa partner concentration 90 nM)
# In short: as §1
# [11] = tested on: RARb homodimer (NR concentration 270 nM)
# In short: as §1
# [12] = tested on: RARg:RXRa (NR concentration 270 nM, RXRa partner concentration 90 nM)
# In short: as §1
# [13] = tested on: RARg homodimer (NR concentration 270 nM)
# In short: as §1
# [14] = tested on: RXRa DBDmut IVT, anti-RXR (DBD mutation: RXRa K156A/R161A, NR concentration 90 nM)
# In short: as §1
# [15] = tested on: RXRa homodimer (NR concentration 180 nM)
# In short: as §1
# [16] = tested on: THRa:RXRa (NR concentration 90 nM, RXRa partner concentration 90 nM)
# In short: as §1
# [17] = tested on: THRa homodimer (NR concentration 90 nM)
# In short: as §1
# [18] = tested on: VDR homodimer (NR concentration 270 nM)
# In short: as §1
Sequence,PBM binding z-score [1],PBM binding z-score [2],PBM binding z-score [3],PBM binding z-score [4],PBM binding z-score [5],PBM binding z-score [6],PBM binding z-score [7],PBM binding z-score [8],PBM binding z-score [9],PBM binding z-score [10],PBM binding z-score [11],PBM binding z-score [12],PBM binding z-score [13],PBM binding z-score [14],PBM binding z-score [15],PBM binding z-score [16],PBM binding z-score [17],PBM binding z-score [18]
CCTTACGCGTCACTGACAGGTTATAGCATTTGGA,0.598,-0.176,0.212,0.276,0.943,0.459,0.407,0.676,1.36,0.243,0.655,0.439,0.151,1,0.414,0.506,0.512,0.287
TCTATTGGTTGAAGGGCAACCGACGAGTCCGTTT,1.93,0.82,0.765,0.266,1.09,0.725,0.614,0.74,0.718,1.55,1.17,0.455,0.586,1.37,0.744,0.279,0.101,1.24
ATCTCTCGGTAAAAGTTCAGTGAATCCCGAGGAT,-0.48,1.24,1.23,1.28,1.06,1.92,1.71,0.639,0.811,2.4,2.43,1.76,2.03,0.823,0.954,0.761,0.0329,1.74
ACTATTACTTGAGACGAGGGCAACCGATAGGTTG,0.899,1.15,0.818,1.3,1.24,0.601,0.904,0.426,1.54,1.3,1.67,0.798,0.981,1.01,0.63,1.15,1.02,1.76
ATACCAAGGTGATCGTGATGTCGTTGATACTAAC,0.486,0.996,0.919,1.1,0.247,-0.038,0.104,0.057,0.517,0.325,0.279,0.25,0.334,0.0865,0.28,0.81,0.541,0.117
CAAACTAGGTCACAGAGGTCAAGGTCCGTGCGTA,8.45,9.01,2.38,2.54,4.67,6.54,10,7.58,2.96,5.46,5.39,7.22,7.73,2.61,7.09,5.05,3.46,4.66
TCTTGTAGATCAACAGGAGGCTAAGAAAGATCGA,1.2,0.746,0.507,0.151,-1.21,-0.24,-0.799,-0.313,-0.265,-0.249,-0.642,0.0636,-0.13,0.0884,-0.111,-0.56,-1.25,-0.893
ACTAGCAGGACAAGTTTGGGTCACTCAAACAAAG,0.129,0.867,0.113,-0.22,0.596,0.911,-0.116,1.47,-0.279,1.7,2.28,1.51,1.55,0.164,0.931,2.62,1.42,0.216
ATGTGTAGGTTATCGGGTCATTCAGTTTGCGCAT,4.63,5.37,1.53,2.39,3.67,4.09,9.38,4.11,2.56,2.75,3.35,3.59,2.67,1.75,3.57,3.57,3.71,3.91
GCGACTGGGGCTTCAGCAGGTTACCATAACTTAA,0.693,0.216,-0.978,-1.13,0.227,-0.117,-0.245,0.339,-0.857,-0.108,0.521,-0.404,-0.463,-0.297,0.00147,0.733,-0.0641,-0.284
GCGACAGGGGCAAAGCAGGTTACCATAAGGTTGG,0.177,0.684,-0.131,-0.736,0.212,0.934,-0.112,1.19,-0.459,1.47,1.21,1.06,0.918,0.664,1.06,3.83,0.135,0.281
TACACAGGGTCAAAGGCCAGAGTACGAATGTCGA,1.53,4.08,0.992,0.428,1.44,4.11,0.543,5.47,0.487,4.53,3.22,5.65,5.36,3,7.62,3.5,0.79,3.23
ACCGAAAGGTCGAGGTGAGTATAGAGAAAGGGAA,0.771,2.17,0.276,0.807,1.13,2.31,0.286,3,0.981,4.17,2.81,4.28,4.43,0.832,4.35,2.94,0.707,0.402
CCTACTGGGCCATCAGGACATTGATATCAACGTT,3.58,3.83,0.0869,0.0679,0.687,-0.0432,-0.0909,0.486,0.102,0.235,0.152,0.263,0.554,-0.317,-0.395,1.41,1.27,0.257
TGAATGAGGCTATAAGATCAGGGAACGTTGCAAA,-0.531,-0.142,0.314,0.0126,-0.853,-0.467,-0.512,-0.215,-0.382,-0.0944,-0.742,-0.102,0.256,-1.09,-0.0491,-0.134,-0.324,-0.554
